This is part of a sample that, as a whole, favours compounds with a hit. Of some 83,000 tested, about 20% had one in any assay.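 96-well plates, one dose, 48 hours. Percent growth reported; active if below 10.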 Active and inactive are the calls of the source.
How the values were obtained:
Assay in all cases: NCI-60 one-dose screen, 48 h (100 = growth as untreated, 0 = no growth, -100 = all killed)
Conditions in all cases: 10 µM unless noted
T-47D breast = test system: T-47D breast
BT-549 breast = test system: BT-549 breast
MDA-MB-435 melanoma = test system: MDA-MB-435 melanoma
SW-620 colon = test system: SW-620 colon
MCF7 breast = test system: MCF7 breast
HCT-116 colon = test system: HCT-116 colon
HCC-2998 colon = test system: HCC-2998 colon
KM12 colon = test system: KM12 colon

Measured: growth

COc1ccc(NC(=O)CSc2nnc(-c3ccc4nc(-c5ccc(OC)c(OC)c5)[nH]c4c3)o2)cc1OC
inactive: T-47D breast 90.3% | BT-549 breast 90.7% | MDA-MB-435 melanoma 102% | SW-620 colon 105% | MCF7 breast 91.9% | HCT-116 colon 98.1% | HCC-2998 colon 111% | KM12 colon 101%

COc1ccc(-c2nc3cccc(O)c3c(=O)n2Cc2ccccc2)cc1COc1ccc(NC(C)=O)cc1
inactive: T-47D breast 76.5% [3 µM] | BT-549 breast 55.4% [3 µM] | MDA-MB-435 melanoma 59.7% [3 µM] | SW-620 colon 27.9% [3 µM] | MCF7 breast 37.1% [3 µM] | HCT-116 colon 22.1% [3 µM] | HCC-2998 colon 67.8% [3 µM] | KM12 colon 39.8% [3 µM]

C=C(C=O)[C@@H]1CC[C@]2(C)[C@H](C(=O)C=C3[C@H]4C[C@](C)(C(=O)OC)CC[C@]4(C)CC[C@]32C)[C@@]1(C)CCC#N
inactive: T-47D breast 19.3% | BT-549 breast 13.8%
active: MDA-MB-435 melanoma -12.2% | SW-620 colon 4.74% | MCF7 breast 2.5% | HCT-116 colon -56% | HCC-2998 colon -73% | KM12 colon 3.36%

O=C(/C=C/c1ccc(F)cc1)c1ccc(O)cc1
active: HCT-116 colon -44.1%
inactive: T-47D breast 93.9% | BT-549 breast 103% | MDA-MB-435 melanoma 67% | SW-620 colon 81.4% | MCF7 breast 30.3% | HCC-2998 colon 112% | KM12 colon 59.3%

O=S(=O)(Nc1ccc2c(c1)OCO2)c1ccc(-c2cnc(C3CC3)o2)cc1
active: MDA-MB-435 melanoma 0.417%
inactive: T-47D breast 31.7% | BT-549 breast 42.1% | SW-620 colon 21.2% | MCF7 breast 22.3% | HCT-116 colon 19.9% | HCC-2998 colon 73.5% | KM12 colon 23.1%

CN(C)CCNC(=O)c1ccc(-c2nc3ccc4[nH]ncc4c3c3c2COCC3)cc1
active: T-47D breast -7.62% | BT-549 breast -16.2% | MDA-MB-435 melanoma 3.65% | SW-620 colon 3.1% | MCF7 breast 0.287% | HCT-116 colon 2.59% | HCC-2998 colon -20.8%
inactive: KM12 colon 16.4%

Cn1cc(-c2cc(N)n3nc(-c4cn(C)c5ccccc45)cc3n2)c2ccccc21
active: MDA-MB-435 melanoma 0.548%
inactive: T-47D breast 90% | BT-549 breast 128% | SW-620 colon 85.9% | MCF7 breast 44.8% | HCT-116 colon 62.1% | HCC-2998 colon 78.5% | KM12 colon 72.7%

CCNC(=O)Oc1ccc(/C(=C(/C)c2ccccc2)c2ccc(OCCN3CCCCCC3)cc2)cc1
inactive: HCC-2998 colon 25.3%
active: T-47D breast 2.6% | BT-549 breast -3.35% | MDA-MB-435 melanoma -35.5% | SW-620 colon -42.9% | MCF7 breast 7% | HCT-116 colon -78% | KM12 colon 5.22%

CCCCCCCn1cc2c(N[C@H](C)c3ccccc3)ncnc2n1
inactive: T-47D breast 99.7% | BT-549 breast 102% | MDA-MB-435 melanoma 103% | SW-620 colon 117% | MCF7 breast 90.3% | HCT-116 colon 104% | HCC-2998 colon 116% | KM12 colon 100%

CCNC(=O)N1CCc2cc(OC)c(OCCc3ccc(OC)nc3)cc2C1c1ccc(C)cc1C (stereo not drawn)
inactive: T-47D breast 61% | MDA-MB-435 melanoma 10% | SW-620 colon 19.6% | MCF7 breast 14% | HCC-2998 colon 13%
active: BT-549 breast -6.5% | HCT-116 colon 8.5% | KM12 colon 9.57%

CN(C)CCCOc1ccc2c(c1)CN(C(=O)c1cc(C(=O)N3Cc4cccc(F)c4C3)ccc1O)C2
inactive: T-47D breast 100% | BT-549 breast 125% | MDA-MB-435 melanoma 103% | SW-620 colon 105% | MCF7 breast 83.2% | HCT-116 colon 106% | HCC-2998 colon 114% | KM12 colon 106%

CCn1c2ccccc2c2cc(-n3nncc3-c3ccccc3)ccc21
active: MDA-MB-435 melanoma -14.3% | HCT-116 colon 5.07%
inactive: T-47D breast 61.8% | BT-549 breast 80.5% | SW-620 colon 21.3% | MCF7 breast 13.4% | HCC-2998 colon 15.2% | KM12 colon 17.1%

Cc1c(F)cc(C(N)=O)cc1NCC(=O)Nc1ccc([N+](=O)[O-])cc1
inactive: T-47D breast 102% | BT-549 breast 98% | MDA-MB-435 melanoma 99.8% | SW-620 colon 92.9% | MCF7 breast 87.1% | HCT-116 colon 99.9% | HCC-2998 colon 105% | KM12 colon 98.6%

C#Cc1nc(C(C)=O)cs1
inactive: T-47D breast 101% | BT-549 breast 98.5% | MDA-MB-435 melanoma 104% | SW-620 colon 107% | MCF7 breast 90.8% | HCT-116 colon 95% | HCC-2998 colon 114% | KM12 colon 94.7%

O=S(=O)(Oc1ccc(-c2nnc(Nc3ccccc3)s2)cc1)C(F)(F)C(F)(F)C(F)(F)C(F)(F)C(F)(F)C(F)(F)F
inactive: T-47D breast 104% | BT-549 breast 112% | MDA-MB-435 melanoma 103% | SW-620 colon 103% | MCF7 breast 90.7% | HCT-116 colon 109% | HCC-2998 colon 105% | KM12 colon 102%

Cc1cc(C)c2sc(=O)n(Cc3nnc(SCCC(=O)O)o3)c2n1
inactive: T-47D breast 89.5% | BT-549 breast 123% | MDA-MB-435 melanoma 103% | SW-620 colon 103% | MCF7 breast 97% | HCT-116 colon 103% | HCC-2998 colon 104% | KM12 colon 106%

O=C(NNc1nc2cc(F)ccc2n2c(CN3CC4CNCC4C3)ccc12)c1cnccn1 (stereo not drawn)
inactive: T-47D breast 37.8% | BT-549 breast 35.3% | MDA-MB-435 melanoma 26.1% | SW-620 colon 23% | MCF7 breast 12.2% | HCT-116 colon 16.4% | HCC-2998 colon 32.1% | KM12 colon 16.8%

COc1cc2oc(-c3cccc(C(=O)N[C@@H](CC(C)C)C(=O)OC(C)(C)C)c3)cc(=O)c2c(OC)c1OC
inactive: T-47D breast 52.7% | BT-549 breast 67.5% | MDA-MB-435 melanoma 90% | SW-620 colon 83.4% | MCF7 breast 69.9% | HCT-116 colon 62.5% | HCC-2998 colon 84% | KM12 colon 59.8%

CNC(=O)c1cc(Oc2ccc3nc(NC(=O)c4ccc(N5CCOCC5)c(C(F)(F)F)c4)sc3c2)ccn1
inactive: T-47D breast 86.1% | BT-549 breast 94% | MDA-MB-435 melanoma 88.4% | SW-620 colon 114% | MCF7 breast 70% | HCT-116 colon 60.2% | HCC-2998 colon 96.3% | KM12 colon 56.7%

Brc1ccccc1/C=N/Nc1nc(N/N=C/c2ccccc2Br)nc(N2CCOCC2)n1
inactive: T-47D breast 79% | BT-549 breast 107% | MDA-MB-435 melanoma 97.7% | SW-620 colon 96.7% | MCF7 breast 85.2% | HCT-116 colon 97.5% | HCC-2998 colon 70.9% | KM12 colon 89.1%

CC1=CC(=O)C2=C(C)CC(OC(=O)CCc3ccccc3)[C@@H]3[C@H](OC(=O)[C@@H]3C)[C@@H]12 (stereo partly drawn)
inactive: T-47D breast 96.5% | BT-549 breast 98.9% | MDA-MB-435 melanoma 93.3% | SW-620 colon 96.7% | MCF7 breast 83.9% | HCT-116 colon 69.2% | HCC-2998 colon 102% | KM12 colon 91.2%

Cc1ccc(-n2cc(/C=N/NC(=O)c3nc(N)n[nH]3)c(-c3ccc(S(C)(=O)=O)cc3)n2)cc1
inactive: T-47D breast 97.5% | BT-549 breast 101% | MDA-MB-435 melanoma 87.9% | SW-620 colon 93.3% | MCF7 breast 94.2% | HCT-116 colon 104% | HCC-2998 colon 115% | KM12 colon 105%

O=S(=O)(NC1c2ccccc2C[C@H]1O)c1ccc(Cl)cc1Cl (stereo partly drawn)
inactive: T-47D breast 93.7% | BT-549 breast 126% | MDA-MB-435 melanoma 94.1% | SW-620 colon 102% | MCF7 breast 95.5% | HCT-116 colon 98.1% | HCC-2998 colon 97% | KM12 colon 96.3%

C#C[C@]1(O)CC[C@H]2[C@@H]3CC=C4c5sc(-c6ccc(C)cc6)nc5CC[C@]4(C)[C@H]3CC[C@@]21C
inactive: T-47D breast 50.4% | BT-549 breast 47.8% | HCT-116 colon 29.4% | HCC-2998 colon 62.6% | KM12 colon 12.7%
active: MDA-MB-435 melanoma -46.4% | SW-620 colon -37.5% | MCF7 breast 1.73%

CCCCCc1ccc(S(=O)(=O)Nc2cccc(-c3csc(NC(=O)CNCCN(C)C)n3)c2)cc1
inactive: T-47D breast 68.3% | BT-549 breast 104% | MDA-MB-435 melanoma 90.1% | SW-620 colon 87.3% | MCF7 breast 41.3% | HCT-116 colon 55.4% | HCC-2998 colon 16.2% | KM12 colon 90.2%

C#C[C@]1(O)CC[C@H]2[C@@H]3CC=C4c5sc(-c6ccc7c(c6)OCO7)nc5CC[C@]4(C)[C@H]3CC[C@@]21C
inactive: T-47D breast 41.5% | BT-549 breast 26.1% | HCC-2998 colon 34% | KM12 colon 14%
active: MDA-MB-435 melanoma -6.66% | SW-620 colon 2.53% | MCF7 breast -1.98% | HCT-116 colon -9.63%

Cc1ccc2sc3c(c2c1)OC(N)=C(C#N)C3c1cccc(F)c1 (stereo not drawn)
inactive: T-47D breast 35.5% | SW-620 colon 15.2% | MCF7 breast 15.2%
active: BT-549 breast -6.44% | MDA-MB-435 melanoma -28.6% | HCT-116 colon -24.6% | HCC-2998 colon 6.17% | KM12 colon 2.9%

NC(=O)c1cccc(-n2ccc3cc(NC(=O)Nc4ccc(N5CCOCC5)c(C(F)(F)F)c4)ccc32)n1
inactive: MDA-MB-435 melanoma 10.5% | HCC-2998 colon 31.3%
active: T-47D breast 1.29% | BT-549 breast -14.8% | SW-620 colon 4.98% | MCF7 breast 8.81% | HCT-116 colon 0.168% | KM12 colon -15.7%

CC(=O)N(C)C1CCc2c(sc(NC(=O)c3ccc(C(C)(C)C)cc3)c2C(N)=O)C1 (stereo not drawn)
inactive: T-47D breast 74% | BT-549 breast 88.2% | MDA-MB-435 melanoma 83.7% | SW-620 colon 58.2% | MCF7 breast 59.8% | HCT-116 colon 65.1% | HCC-2998 colon 108% | KM12 colon 64.9%

C#CC(=O)N(c1ccc(OC)cc1OC)C(C(=O)NCC(=O)OCC)c1cccs1 (stereo not drawn)
inactive: T-47D breast 38.1% | BT-549 breast 70.3% | MDA-MB-435 melanoma 95.5% | MCF7 breast 49.1% | HCT-116 colon 41.9% | HCC-2998 colon 110% | KM12 colon 28.5%
active: SW-620 colon 2.04%

CCc1cccc(NC(=O)CNc2cc(S(=O)(=O)N(C)C)cc(C)c2C)c1
inactive: T-47D breast 88.8% | BT-549 breast 97.3% | MDA-MB-435 melanoma 92.4% | SW-620 colon 97.6% | MCF7 breast 91.7% | HCT-116 colon 91.3% | HCC-2998 colon 123% | KM12 colon 98.9%

— PubChem BioAssay (NCI)
